From PubChem
RPL19A TOR yeast = alters RPL19A-GFP fluorescence in TOR pathway yeast screen. S. cerevisiae RPL19A-GFP strain, flow cytometry, 3 h; hits give low values. AID 2025. percent response vs DMSO, % at 10 µM. 330,000 compounds, 0.3% hits;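 active = percent response vs DMSO below 50%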;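 also: median channel GFP fluorescence of the barcoded RPL19A-GFP strain; ratio of sample median GFP to plate DMSO average so 100% = DMSO; lower means less RPL19A-GFP as with rapamycin TOR inhibition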
AGP1 TOR yeast = modulators of TOR pathway AGP1-GFP in S. cerevisiae. AID 2066. S. cerevisiae AGP1-GFP multiplex flow cytometry, 3 h; GFP as percent of DMSO wells. GFP response vs DMSO, % at 10 µM. 320,000 compounds, 0.02% hits;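 active = GFP response relative to DMSO above a set limit, near screen average plus 3 SD, cut at about 150% in these data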;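 also: median GFP channel fluorescence of the gated AGP1 strain per well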
CIT2 TOR yeast = alters CIT2-GFP fluorescence in TOR pathway yeast screen | S. cerevisiae CIT2-GFP strain, flow cytometry, 3 h; 100 means same as DMSO wells | GFP response vs DMSO, % at 10 µM | 320,000 compounds, 0.065% hits;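 active = GFP response relative to DMSO above a set limit, near the screen mean plus 3 SD, cut at about 150% in these data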;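 also: ratio of well median GFP fluorescence to mean of DMSO wells on the plate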
MEP2 TOR yeast = modulators of TOR pathway MEP2-GFP in S. cerevisiae; AID 2016; S. cerevisiae MEP2-GFP strain, flow cytometry GFP, 3 h; 100% = DMSO control level; GFP response vs DMSO, % at 10 µM; 330,000 compounds, 0.51% hits;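 active = GFP response versus DMSO above a set limit, roughly screen mean plus 3 SD, cut at about 180% in these data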;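 also: median GFP fluorescence of the barcode-gated MEP2-GFP cells per well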
LAP4 TOR yeast = alters LAP4-GFP fluorescence in TOR pathway yeast screen | S. cerevisiae LAP4-GFP multiplex, flow cytometry GFP, 3 h; median GFP as percent of DMSO wells | GFP response vs DMSO, % at 10 µM | 320,000 compounds, 0.34% hits | AID 2023;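 active = GFP response vs DMSO above a set limit, about the screen mean plus 3 SD, cut at about 150% in these data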
LAP4 cherry2 = second confirmation of modulators of TOR reporter LAP4-GFP in yeast | shares compounds with LAP4 TOR yeast | S. cerevisiae LAP4-GFP strain, flow cytometry GFP, 3 h | GFP response vs DMSO, % at 10 µM | 590 compounds, 20% hits | AID 2621;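 active = GFP signal as percent of the solvent control above about 150%, meaning raised reporter expression, limit read from the data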;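 also: ratio of well median GFP fluorescence to plate DMSO mean so 100% = DMSO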
MEP2 cherry2 = yeast MEP2-GFP modulation, second cherry pick; shares compounds with LAP4 TOR yeast; S. cerevisiae MEP2-GFP strain, flow cytometry GFP, 3 h; GFP response vs DMSO, % at 10 µM; 590 compounds, 10% hits;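 active = GFP signal above 150% of the solvent control wells, that is a rise of more than half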;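 also: median channel GFP fluorescence of all gated yeast cells per well; ratio of median GFP to plate DMSO average so 100% = DMSO level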
RPL19A-GFP pick2 = yeast RPL19A-GFP TOR reporter modulation, second cherry pick; shares compounds with LAP4 TOR yeast; S. cerevisiae RPL19A-GFP strain, flow cytometry GFP, 3 h; hits give low values; 100% means same as DMSO wells; GFP response vs DMSO, % at 10 µM; 590 compounds, 3% hits; AID 2623;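 active = under 65% GFP response relative to DMSO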;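 also: median GFP channel fluorescence per well over the all cells gate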
CIT2-GFP pick2 = second confirmation of modulators of TOR reporter CIT2-GFP in yeast; shares compounds with LAP4 TOR yeast; S. cerevisiae CIT2-GFP strain, flow cytometry GFP, 3 h; DMSO control wells read 100%; GFP response vs DMSO, % at 10 µM; 590 compounds, 8% hits;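 active = GFP response vs DMSO above about 150%, limit read from the data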;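 also: median green fluorescence per well over all gated yeast cells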
AGP1 GFP CP2 = yeast AGP1-GFP TOR reporter modulation, second cherry pick | shares compounds with LAP4 TOR yeast | S. cerevisiae AGP1-GFP strain, flow cytometry GFP, 3 h | percent response vs DMSO, % at 10 µM | 590 tested, under 10 active | AID 2643;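 active = over 150 percent of DMSO response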;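 also: median GFP channel fluorescence over all cells without mother daughter split; sample median GFP divided by mean DMSO control so 100% equals DMSO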
Yeast autofluor = counter-screen for compound autofluorescence in yeast s288c cells | shares compounds with LAP4 TOR yeast | S. cerevisiae s288c, 520 nm autofluorescence, flow cytometry, 3 h; hits give high values; zero means same as solvent-only cells | fluorescence change (kMESF span) at 33 µM | 610 tested, under 10 active | AID 2757;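 active = fluorescence span over the dose series, or activity score, above about 33, limit read from the data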
* = called active by the depositor; x = not tested or not shown. In the library only some 0.93% were active in any assay of this set; here they are far more common.

SMILES | RPL19A TOR yeast | AGP1 TOR yeast | CIT2 TOR yeast | MEP2 TOR yeast | LAP4 TOR yeast | LAP4 cherry2 | MEP2 cherry2 | RPL19A-GFP pick2 | CIT2-GFP pick2 | AGP1 GFP CP2 | Yeast autofluor
O=C(NCCc1ccccc1)/C(=C/c1ccco1)c1ccccc1 | 100 | 92 | 91 | 103 | 88 | x | x | x | x | x | x
Nc1nc(N)c2nc(-c3ccccc3)c(N)nc2n1 | 61 | 44 | 116 | 332* | 115 | 97 | 98 | 98 | 93 | 99 | x
Cc1ccc2nc3nc(NCC4CCCO4)c(C(=O)NC4CCCCC4)cc3c(=O)n2c1 (stereo unspecified) | 112 | 91 | 106 | 108 | 105 | x | x | x | x | x | x
Cc1ccc(C(=O)Oc2oc(-c3ccccc3)nc2C=Nc2ccc(N(C)C)cc2)cc1 | 104 | 95 | 91 | 94 | 101 | x | x | x | x | x | 1
COCCNc1nc2c(-c3cccc(C(F)(F)F)c3)nnn2c2ccccc12 | 95 | 94 | 97 | 114 | 106 | x | x | x | x | x | x
CCCCn1c(SCc2cccnc2)nc2c1c(=O)n(C)c(=O)n2C | 104 | 104 | 104 | 101 | 102 | x | x | x | x | x | x
Cc1cc(-c2cc(C(=O)Nc3ccccc3)on2)nc(NCC2CC2)n1 | 98 | 87 | 96 | 92 | 108 | 102 | 121 | 103 | 104 | 105 | x
COc1ccc(OC)c(NC(=O)COC(=O)CCCN=C2NS(=O)(=O)c3ccccc32)c1 | 86 | 106 | 84 | 110 | 163* | 100 | 102 | 100 | 98 | 101 | x
COC(=O)c1cn(C(=O)c2ccc(C)c(C)c2)c2ccccc12 | 88 | 91 | 78 | 86 | 151* | 98 | 100 | 98 | 100 | 100 | x
O=C1c2cccc3c([N+](=O)[O-])ccc(c23)C(=O)N1O | 148 | 116 | 274* | 350* | 228* | x | x | x | x | x | 20
Cc1ccc2c(c1)nnn2C1CCN(S(=O)(=O)c2ccc(C(=O)N(C)C)cc2)CC1 | 106 | 109 | 109 | 107 | 98 | x | x | x | x | x | x
O=C1CCN(S(=O)(=O)c2ccccc2)CCN1CCOCc1ccc(F)cc1 | 81 | 108 | 108 | 190* | 179* | 97 | 95 | 98 | 103 | 99 | 0
COc1ccc(N=Cc2nc(-c3ccccc3)oc2OC(C)=O)cc1 | 103 | 101 | 89 | 98 | 120 | x | x | x | x | x | 0
O=C(Nc1nc(-c2ccc(S(=O)(=O)N3CCCC3)cc2)cs1)c1cccs1 | 96 | 96 | 89 | 94 | 99 | x | x | x | x | x | x
O=C(Nc1ccc(F)cc1)C(Cc1ccccc1)n1cccc1 (stereo unspecified) | 95 | 100 | 100 | 95 | 105 | x | x | x | x | x | x
S=C(Nc1ccc2cn[nH]c2c1)Nc1ccc(Cl)cc1Cl | 97 | 103 | 95 | 97 | 102 | x | x | x | x | x | x
Cc1cc(Cl)ccc1N(CC(=O)NCCSCc1ccco1)S(C)(=O)=O | 60 | 45 | 100 | 166 | 98 | 101 | 96 | 102 | 117 | 96 | x
COc1cc(OC)c(C(=O)Nc2ccncc2)cc1OC | 103 | 97 | 101 | 98 | 92 | x | x | x | x | x | x
COc1ccc(NC(=O)c2ccc(-c3ccc([N+](=O)[O-])cc3)o2)cc1 | 95 | 100 | 90 | 101 | 111 | x | x | x | x | x | x
CC(=O)NCC1CCCN(Cc2cn(-c3ccccc3)nc2-c2ccc3c(c2)OCO3)C1 (stereo unspecified) | 81 | 117 | 91 | 112 | 192* | 96 | 96 | 100 | 111 | 99 | x
CCCS(=O)(=O)c1nnnn1-c1cccc(OC)c1 | 80 | 79 | 67 | 90 | 204* | x | x | x | x | x | 2
COc1ccc(OCC(O)Cn2ccnc2C)cc1 (stereo unspecified) | 102 | 103 | 104 | 105 | 104 | x | x | x | x | x | x
O=C(Oc1ccnc2cc(Cl)ccc12)N1CCOCC1 | 101 | 95 | 104 | 108 | 99 | 100 | 98 | 99 | 97 | 99 | 0
CC(C)(O)C#Cc1ccc(CN2CCN(C3CCCC3)C(CCO)C2)cc1 (stereo unspecified) | 86 | 110 | 89 | 93 | 169* | 99 | 105 | 100 | 103 | 100 | x
CCOCCCNC(=O)C1CCCN(S(=O)(=O)c2cccc3nsnc23)C1 (stereo unspecified) | 72 | 100 | 68 | 86 | 234* | 97 | 105 | 100 | 101 | 101 | x
SMILES | RPL19A TOR yeast | AGP1 TOR yeast | CIT2 TOR yeast | MEP2 TOR yeast | LAP4 TOR yeast | LAP4 cherry2 | MEP2 cherry2 | RPL19A-GFP pick2 | CIT2-GFP pick2 | AGP1 GFP CP2 | Yeast autofluor
CC1=C/C(=N\OS(=O)(=O)c2ccccc2)C(C)=CC1=O | 87 | 97 | 87 | 107 | 234* | x | x | x | x | x | 15
Cc1ccc(S(=O)(=O)/C(C#N)=C/c2c(Oc3ccc(Cl)cc3)nc3c(C)cccn3c2=O)cc1 | 52 | 21 | 104 | 384* | 81 | 102 | 101 | 101 | 95 | 100 | x
O=c1[nH]nc(-c2cccs2)c2ccccc12 | 101 | 100 | x | 103 | 104 | x | x | x | x | x | x
Cn1c(C(=O)NCCC2=CCCCC2)cc2c(=O)n3ccccc3nc21 | 95 | 103 | 99 | 109 | 109 | x | x | x | x | x | x
COc1ccc(NC(=O)c2c(N)no[n+]2[O-])cc1 | 97 | 87 | 96 | 94 | 91 | x | x | x | x | x | x
COc1ccc(N2CC(C(=O)NCc3nnnn3-c3ccc(C)c(C)c3)CC2=O)cc1 (stereo unspecified) | 102 | 104 | 104 | 105 | 102 | x | x | x | x | x | x
COc1ccc(-c2cc(=O)c3c(OC)c(OC)c(OC)c(OC)c3o2)cc1OC | 75 | 91 | 84 | 93 | 234* | 101 | 101 | 100 | 102 | 97 | x
FC(F)(F)c1ccccc1-n1ccnc1 | 89 | 75 | 72 | 99 | 108 | x | x | x | x | x | x
O=C(NCCCN1CCc2ccccc2C1)C1CCN(S(=O)(=O)N2CCC3(CC2)OCCO3)CC1 | 104 | 103 | 95 | 96 | 96 | x | x | x | x | x | x
